Source: PubChem BioAssay (Tox21)
Records with an inconclusive call do not appear. Calls of active or inactive are those of the source. Unless noted, calls follow the shape of the dose curve; as a rule, active = well fitted curve in the direction sought with a large enough effect in the repeat runs; inconclusive = weak or mixed curves; inactive = no such curve, though single readings can be large; an effect the other way counts as inactive or inconclusive.

Legend:
[1] = qHTS RealTime-Glo MT Cell Viability Assay in HEK293 cells - 0 hour (AID 1224880); also: top concentration of the series differs between compounds; nearly all actives have a fitted effect of over 45% in size
Summary of the method: (§1)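 600 HEK293 cells per well, dispensed already mixed with RealTime-Glo MT reagents. Compound dosing came 5 h later. The same wells were read for luminescence at 0, 8, 16, 24, 32 and 40 h of exposure at 37 C.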

[2] = A CellTox Green Cytotoxicity Assay to monitor cytotoxicity in HepG2 cells - 0 hour (AID 1224882); also: nearly all actives have a fitted effect of over 35% in size
Summary of the method: (§2)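 First, HepG2 cells (600/well) mixed with reagent were plated; second, after 5 h at 37 C they received compounds via pintool; third, fluorescence was measured at 0 h through 40 h at 8 h intervals.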

[3] = A CellTox Green Cytotoxicity Assay to monitor cytotoxicity in HepG2 cells - 32 hour (AID 1224883); also: nearly all actives have a fitted effect of over 50% in size; also: potency is read from the fitted curve at half-maximal effect
Summary of the method: as §2

[4] = A CellTox Green Cytotoxicity Assay to monitor cytotoxicity in HEK293 cells - 8 hour (AID 1224884); also: nearly all actives have a fitted effect of over 35% in size
Summary of the method: (§3)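 Dead-cell fluorescence measured kinetically: asymmetric cyanine dye, HEK293, 600 cells/well, 5 h settle, 23 nL cpd/DMSO, 37 C, reads 0–40 h every 8 h.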

[5] = qHTS RealTime-Glo MT Cell Viability Assay in HepG2 cells - 16 hour (AID 1224885); also: nearly all actives have a fitted effect of over 50% in size; also: potency is read from the fitted curve at half-maximal effect
Summary of the method: (§4)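 qHTS, HepG2, 600 cells/well, RealTime-Glo (NanoLuc + prosubstrate) added with cells; 5 h preincubation; DMSO compound addition; 37 C; luminescence at 0/8/16/24/32/40 h.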

[6] = qHTS RealTime-Glo MT Cell Viability Assay in HEK293 cells - 24 hour (AID 1224886); also: nearly all actives have a fitted effect of over 50% in size; also: potency is read from the fitted curve at half-maximal effect
Summary of the method: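 Assay medium contained NanoLuc luciferase plus cell-permeant prosubstrate, added with HEK293 cells at 600 cells/well. After 5 h at 37 C/5% CO2 compounds were added; plates stayed at 37 C for 40 h with serial luminescence reads.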

[7] = qHTS RealTime-Glo MT Cell Viability Assay in HEK293 cells - 8 hour (AID 1224887); also: nearly all actives have a fitted effect of over 50% in size; also: potency is read from the fitted curve at half-maximal effect
Summary of the method: as §1

[8] = A CellTox Green Cytotoxicity Assay to monitor cytotoxicity in HEK293 cells - 16 hour (AID 1224888); also: nearly all actives have a fitted effect of over 35% in size
Summary of the method: as §3

[9] = qHTS RealTime-Glo MT Cell Viability Assay in HepG2 cells - 0 hour (AID 1224889); also: nearly all actives have a fitted effect of over 50% in size
Summary of the method: as §4

[10] = A CellTox Green Cytotoxicity Assay to monitor cytotoxicity in HepG2 cells - 8 hour (AID 1224890); also: nearly all actives have a fitted effect of over 45% in size; also: potency is read from the fitted curve at half-maximal effect
Summary of the method: as §2

[11] = qHTS assay to identify small molecule antagonists of the estrogen receptor alpha (ER-alpha) signaling pathway using the BG1 cell line in the presence of 0.1 nM 17-beta-estradiol - cell viability counter screen (AID 1259241); also: nearly all actives have a fitted effect of over 40% in size
Summary of the method: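 CellTiter-Fluor read (30 min, 37C) on ER-alpha/ERE-luc VM7Luc4E2 cells; 22 hr compound treatment; agonist 0.1 nM E2 final; same-well multiplex.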

[12] = qHTS assay to identify small molecule antagonists of the androgen receptor (AR) signaling pathway using the MDA cell line in the presence of 0.5 nM R1881 - cell viability counter screen (AID 1259242); also: nearly all actives have a fitted effect of over 45% in size
Summary of the method: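 qHTS format. MDA-kb2 (MMTV-luc, AR/GR responsive) + cpd + 0.5 nM R1881 final, 16 hr 37C/0% CO2 → CellTiter-Fluor 30 min → fluorescence intensity.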

[13] = qHTS assay to identify small molecule HDAC inhibitors (AID 1259364); also: potency is read from the fitted curve at half-maximal effect;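 also: wild-type HCT-116 cells with endogenous class I/II HDAC activity; nearly all actives have a fitted effect of over 45% in size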
Summary of the method: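 Quantitative high-throughput format: overnight-seeded HCT-116 cells got compounds for 2 hr at 37C; HDAC-Glo I/II reagent added, 30 min RT, luminescence measured.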

[14] = qHTS assay to identify small molecule HDAC inhibitors - cell viability counter screen (AID 1259365); also: nearly all actives have a fitted effect of over 50% in size; also: potency is read from the fitted curve at half-maximal effect
Summary of the method: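 To flag cytotoxic hits, 1,500 wild-type HCT-116 cells per well, plated the day before, receive test compounds for 2hr at 37 C before CellTiter-Glo reagent and a luminescence read.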

[15] = qHTS assay to identify small molecule agonists of the sonic hedgehog signaling (Shh) pathway - cell viability counter screen (AID 1259366); also: nearly all actives have a fitted effect of over 50% in size; also: potency is read from the fitted curve at half-maximal effect
Summary of the method: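 Fluorescence from CellTiter-Fluor reports live cells in this counter screen. NIH/3T3-derived Gli1-Luc reporter cells receive test compounds for 24hr at 37C; reagent goes in at 23hr.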

[16] = qHTS assay to identify small molecule antagonists of the sonic hedgehog signaling (Shh) pathway - cell viability counter screen (AID 1259367); also: nearly all actives have a fitted effect of over 55% in size
Summary of the method: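 CellTiter-Fluor signal in conditioned medium-stimulated 3T3 Gli1-Luc cells, 23 hr compound exposure, 37C.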

[17] = A CellTox Green Cytotoxicity Assay to monitor cytotoxicity in HEK293 cells - 32 hour (AID 1224881); also: nearly all actives have a fitted effect of over 40% in size
Summary of the method: as §3

[18] = biological target: Estrogen receptor (Homo sapiens) (UniProt P03372); experiment: qHTS assay to identify small molecule antagonists of the estrogen receptor alpha (ER-alpha) signaling pathway using the BG1 cell line in the presence of 0.1 nM 17-beta-estradiol (AID 1259244); also: nearly all actives have a fitted effect of over 50% in size
Estrogen receptor (Homo sapiens), sequence (P03372 whole entry, looked up): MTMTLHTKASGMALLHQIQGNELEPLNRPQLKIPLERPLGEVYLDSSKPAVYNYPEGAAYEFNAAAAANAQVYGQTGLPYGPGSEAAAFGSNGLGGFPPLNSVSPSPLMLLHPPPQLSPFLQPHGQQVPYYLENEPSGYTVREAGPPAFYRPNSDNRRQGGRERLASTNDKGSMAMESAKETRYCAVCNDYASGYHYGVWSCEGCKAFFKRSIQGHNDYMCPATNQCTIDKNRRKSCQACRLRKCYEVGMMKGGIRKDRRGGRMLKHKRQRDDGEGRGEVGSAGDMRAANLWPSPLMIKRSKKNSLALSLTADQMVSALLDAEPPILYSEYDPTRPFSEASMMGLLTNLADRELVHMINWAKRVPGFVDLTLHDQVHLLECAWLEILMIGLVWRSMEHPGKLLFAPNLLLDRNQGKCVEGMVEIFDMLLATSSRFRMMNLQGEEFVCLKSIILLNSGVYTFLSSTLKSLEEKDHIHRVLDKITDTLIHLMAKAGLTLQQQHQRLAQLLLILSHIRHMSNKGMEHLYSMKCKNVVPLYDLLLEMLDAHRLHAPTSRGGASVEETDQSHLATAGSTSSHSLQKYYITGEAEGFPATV
Summary of the method: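 Reporter is a stably transfected luciferase under four estrogen responsive elements in VM7Luc4E2 cells expressing native full-length ER-alpha; inhibition of 0.1 nM (final) 17beta-estradiol-driven signal over 22 h is read by luminescence.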

[19] = qHTS assay to identify small molecule phospholipidosis (PLD) inducers (AID 1259344; active = well fitted curve in the direction sought with a large enough effect; an effect the other way counts as inactive or inconclusive)
Summary of the method: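 Accumulated phospholipid, stained red by LipidTOX during 24 h compound treatment of HepG2 cells at 37 C, is quantified from images as pit number and intensity, normalised per cell using Hoechst-stained nuclei.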

[20] = biological target: Androgen receptor (Homo sapiens) (UniProt P10275); experiment: qHTS assay to identify small molecule antagonists of the androgen receptor (AR) signaling pathway using the MDA cell line in the presence of 0.5 nM R1881 (AID 1259243); also: nearly all actives have a fitted effect of over 50% in size; also: potency is read from the fitted curve at half-maximal effect
Androgen receptor (Homo sapiens), sequence (P10275 whole entry, looked up): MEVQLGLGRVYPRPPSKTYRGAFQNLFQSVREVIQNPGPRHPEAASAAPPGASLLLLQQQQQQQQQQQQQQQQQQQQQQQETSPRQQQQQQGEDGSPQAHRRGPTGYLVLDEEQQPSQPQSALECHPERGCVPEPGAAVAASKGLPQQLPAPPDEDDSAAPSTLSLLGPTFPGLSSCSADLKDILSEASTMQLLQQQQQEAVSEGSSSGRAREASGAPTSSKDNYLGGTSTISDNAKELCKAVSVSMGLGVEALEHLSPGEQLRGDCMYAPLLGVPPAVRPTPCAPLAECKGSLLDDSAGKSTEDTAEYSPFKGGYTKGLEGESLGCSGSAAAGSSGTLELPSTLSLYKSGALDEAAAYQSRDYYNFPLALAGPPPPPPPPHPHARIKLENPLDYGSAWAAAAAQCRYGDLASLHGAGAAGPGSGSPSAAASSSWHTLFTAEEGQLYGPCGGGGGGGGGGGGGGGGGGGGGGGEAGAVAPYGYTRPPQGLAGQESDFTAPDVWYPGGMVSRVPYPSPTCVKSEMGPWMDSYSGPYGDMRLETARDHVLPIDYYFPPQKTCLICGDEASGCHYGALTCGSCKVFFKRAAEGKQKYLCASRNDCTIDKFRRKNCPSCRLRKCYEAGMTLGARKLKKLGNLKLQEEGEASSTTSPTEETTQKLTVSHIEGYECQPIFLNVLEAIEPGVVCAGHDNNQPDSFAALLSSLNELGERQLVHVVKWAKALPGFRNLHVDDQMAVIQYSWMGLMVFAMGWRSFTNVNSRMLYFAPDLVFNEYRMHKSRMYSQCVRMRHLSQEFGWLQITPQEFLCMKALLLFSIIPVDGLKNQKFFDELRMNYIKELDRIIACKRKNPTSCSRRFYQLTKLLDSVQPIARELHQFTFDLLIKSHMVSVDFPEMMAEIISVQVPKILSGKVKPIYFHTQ
Summary of the method: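 Antagonist mode quantitative HTS in MDA-kb2 MMTV-luciferase cells, agonist R1881 at 0.5 nM final, 16 hr exposure at 37C and 0% CO2, luminescent detection.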

Measured: Potency

CCCCCCCCN
not listed: [17] | [18] | [19] | [20]
inactive: all other assays above

CCOC(=O)c1ccc(OCCN2C[C@H](O)[C@@H](O)[C@H](O)[C@H]2CO)cc1
not listed: [1] | [9] | [14] | [15] | [20]
inactive: all other assays above

C[C@@H](O[C@H]1OCCN(Cc2n[nH]c(=O)[nH]2)[C@H]1c1ccc(F)cc1)c1cc(C(F)(F)F)cc(C(F)(F)F)c1
active: [3] 16.9 µM | [5] 19 µM | [6] 16.9 µM | [10] 16.9 µM | [20] 29.8 µM
not listed: [7] | [15] | [16] | [17] | [18] | [19]
inactive: all other assays above

CC(=O)NC1(c2cccc(F)c2)CCN(CC[C@@]2(c3ccc(Cl)c(Cl)c3)CN(c3ccccc3)C(=O)CO2)CC1
inactive: [1] | [2] | [4] | [9] | [10] | [11] | [12] | [13] | [14]
active: [3] 43.8 µM | [5] 43.8 µM | [6] 17.4 µM | [7] 31 µM

CCOC(=O)[C@H](CCc1ccccc1)N[C@@H](C)C(=O)N(CC(=O)O)C1Cc2ccccc2C1
not listed: [1] | [20]
inactive: all other assays above

O=C(O)CCC(=O)C(=O)O
not listed: [1] | [18] | [20]
inactive: all other assays above

C=CC(C)(CCC=C(C)C)OC(=O)CC(C)C (stereo not given)
not listed: [1] | [19] | [20]
inactive: all other assays above

CCCC(C(=O)OCCN(CC)CC)(c1ccccc1)c1ccccc1
inactive: [1] | [2] | [4] | [9] | [10] | [11] | [13] | [14] | [16]
active: [6] 21.3 µM

CC=C(Cl)Cl
not listed: [8] | [9] | [17] | [19] | [20]
inactive: all other assays above

O=C=Nc1cccc(C(F)(F)F)c1
not listed: [6] | [8] | [15] | [17] | [19]
inactive: all other assays above

C=CC(=O)[O-].C=CC(=O)[O-].[Zn+2]
active: [15] 53.2 µM
not listed: [1] | [16] | [18] | [19] | [20]
inactive: all other assays above

Cc1cc2c(OCC(CNC(C)(C)C)OC(=O)c3ccccc3)cccc2[nH]1 (stereo not given)
not listed: [3] | [6] | [8] | [12] | [17] | [20]
inactive: all other assays above

C(=C\c1ccccc1)/c1ccccc1
active: [13] 19.2 µM
not listed: [8] | [17] | [19] | [20]
inactive: all other assays above

O=c1cc(-c2ccccc2)oc2ccc3ccccc3c12
active: [3] 21.9 µM | [13] 0.137 µM | [14] 17.2 µM
not listed: [4] | [8] | [10] | [17] | [19]
inactive: all other assays above

Brc1cc2ccccc2c2ccccc12
not listed: [6] | [7] | [12] | [15] | [17] | [18] | [19] | [20]
inactive: all other assays above

CC1(CN2CCC(n3c(=O)[nH]c4ccccc43)CC2)OCc2ccccc2-n2cccc21 (stereo not given)
active: [6] 19 µM
not listed: [3] | [5] | [7] | [17] | [18] | [19] | [20]
inactive: all other assays above
